From PubChem BioAssay (Tox21) come the findings set out here.

Values joined by “and” are separate entries in the source; they are usually repeats but may differ in a detail not shown here. Equal values may be shown once. A number with no mark means an inactive call. Results filed as inconclusive are left out. Active and inactive are the calls of the source. Unless noted, the call rests on the fitted dose curve; in most records, active means well fitted curve in the direction sought with a large enough effect in the repeat runs; inconclusive means weak or mixed curves; inactive means no such curve, though single readings can be large; an effect the other way counts as inactive or inconclusive.

In assay [1] the target is Thyrotropin receptor (Homo sapiens) (UniProt P16473). As to the kind of experiment: qHTS assay to identify small molecule antagonists of the thyroid stimulating hormone receptor (TSHR) signaling pathway (AID 1259385; calls by dose curve; further: nearly all actives have a fitted effect of over 20% in size). The conditions noted are these: TSHR-HEK293 cAMP HTRF, TSH-stimulated antagonist mode; series mostly up to 92.4 µM. In a few lines:
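TSHR-HEK293 cells were plated and held 18 h at 37C/5% CO2, then given compound plus Ro20-1724 and stimulated with TSH at 1.5 ng/mL final. After 30 min at room temperature, cAMP was detected with cAMP-d2/anti-cAMP-cryptate (1 h) by fluorescence.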

Assay [2] can be described thus: qHTS assay to identify small molecule agonists of the estrogen receptor alpha (ER-alpha) signaling pathway in the presence of an antagonist - cell viability counter screen (AID 1259386).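 Further: cells exposed to compounds for 22 h at 37 °C before the viability read; nearly all actives have a fitted effect of over 30% in size.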 Further: potency means the concentration at half of the fitted maximal effect. The following applies: VM7Luc4E2 viability, CellTiter-Fluor fluorescence, 22 h; series mostly up to 92.4 µM. The procedure, abridged: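 Cell viability in VM7Luc4E2 cells (endogenous full-length ER-alpha) measured by CellTiter-Fluor fluorescence in the same wells as the luciferase screen. Cells pre-cultured 5 days in charcoal-stripped serum, then treated 22 h with compounds at 15 concentrations plus 10.0nM ICI-182,780.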
In general terms: In qHTS, concentration-response curves come from the screen itself.

Assay [3] deals with Progesterone receptor (Homo sapiens) (UniProt P06401). Put plainly: qHTS assay to identify small molecule antagonists of the progesterone receptor (PR) signaling pathway (AID 1346795; active means well fitted inhibition curve with a large enough effect in the signal ratio in the repeat runs, not every such curve was filed as active; the % refers to the signal ratio; further: potency means the concentration at half of the fitted maximal effect). The conditions noted are these: PR-UAS-bla HEK293T, beta-lactamase FRET ratio, 16 h; series mostly up to 92.4 µM. The procedure, abridged:
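Antagonist mode with agonist R5020 at 1 nM final and 16 hr incubation at 37C. Reporter was beta-lactamase driven by UAS in HEK293T (PR-UAS-bla), 2% charcoal-stripped serum; signal from LiveBLAzer FRET substrate, 2 hr at room temperature.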

Assay [4] is described as follows: qHTS assay to identify small molecule antagonists of the progesterone receptor (PR) signaling pathway - cell viability counter screen (AID 1346798). Further: nearly all actives have a fitted effect of over 50% in size. Further: potency means the concentration at half of the fitted maximal effect. The following applies: PR-UAS-bla HEK293T viability, CellTiter-Glo luminescence, 16 h; series mostly up to 92.4 µM. The procedure, abridged:
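Cytotoxicity read as CellTiter-Glo luminescence (30 min, room temperature) in the same wells as the beta-lactamase readout. HEK293T PR-UAS-bla cells in charcoal-stripped 2% FBS received compound and R5020, then 16 h at 37C, 5% CO2.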

A short description of assay [5]: qHTS assay to identify small molecule agonists of the progesterone receptor (PR) signaling pathway - cell viability counter screen (AID 1346799; calls by dose curve; further: nearly all actives have a fitted effect of over 45% in size). The following applies: PR-UAS-bla HEK293T viability, CellTiter-Glo luminescence, 16 h; series mostly up to 92.4 µM. In a few lines:
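Cytotoxicity measured by CellTiter-Glo luminescence (30 min, RT) in the same wells as the PR beta-lactamase agonist read. Those HEK293T cells had 16 h compound treatment at 37 C in 2% charcoal-stripped FBS medium.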

A short description of assay [6]: qHTS assay to identify small molecule antagonists of the TGF-beta/Smad signaling pathway - cell viability counter screen (AID 1346824). Further: nearly all actives have a fitted effect of over 50% in size. Further: potency means the concentration at half of the fitted maximal effect. The conditions noted are these: SBE-bla HEK293T viability, CellTiter-Glo luminescence; series mostly up to 76.8 µM. The procedure, abridged:
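SBE-bla HEK 293T cells were plated overnight at 37 C, then given compounds in DMSO plus TGF-beta1 (added as 0.25 ng/mL solution) for 5 hr. After the bla read, CellTiter-Glo was added to the same wells and luminescence read after 30 min at room temperature.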

Assay [7] can be described thus: qHTS assay to identify small molecule agonists of the TGF-beta/Smad signaling pathway - cell viability counter screen (AID 1346829). Further: nearly all actives have a fitted effect of over 45% in size. Further: potency means the concentration at half of the fitted maximal effect. The following applies: SBE-bla HEK293T viability, CellTiter-Glo luminescence, 5 h; series mostly up to 76.8 µM. The procedure, abridged: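 CellTiter-Glo luminescence readout; SBE-bla HEK 293T cells, overnight plating, compound 5 hr at 37 C/5% CO2, then bla substrate 2 hr RT, then CellTiter-Glo 30 min RT.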

A short description of assay [8]: qHTS assay to identify small molecule agonists of the TGF-beta/Smad signaling pathway (AID 1346859; active means well fitted activation curve with a large enough effect in the signal ratio in the repeat runs, not every such curve was filed as active; the % refers to the signal ratio). The conditions noted are these: SBE-bla HEK293T, TGF-beta/Smad beta-lactamase reporter, 5 h; series mostly up to 76.8 µM. The procedure, abridged:
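Fluorescence (ex 405 nm; em 460 and 530 nm) was read 2 h after LiveBLAzer FRET substrate at RT. The preceding compound treatment of overnight-plated SBE-bla HEK293T cells lasted 5 h at 37 C.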

Assay [9] is described as follows: Human pregnane X receptor (PXR) small molecule agonists, qHTS cell viability counter screen (AID 1346977). Further: nearly all actives have a fitted effect of over 50% in size. Further: potency means the concentration at half of the fitted maximal effect. The following applies: PXR-Luc HepG2 viability, CellTiter-Fluor, 24 h; series mostly up to 92.4 µM. The procedure, abridged: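 Same-well viability read: CellTiter-Fluor added after 23 hr compound exposure, fluorescence measured 1 hr later. Cells were PXR-Luc HepG2 seeded at 2,000/well in 5% charcoal-stripped FBS medium, rested 5 hr before dosing at 37 C.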

The nature of assay [10]: Caspase-3/7 induction in HepG2 cells by small molecules, qHTS assay (AID 1346978). Further: nearly all actives have a fitted effect of over 15% in size. The following applies: HepG2 caspase-3/7 activation, Caspase-Glo luminescence, 17 h; series mostly up to 92.4 µM. In a few lines:
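Wild-type HepG2 cells (2,000/well) were settled 5 h at 37 C, 5% CO2, then exposed to compounds in DMSO for 17 h. Caspase-3/7 activity was read by luminescence 30 min after adding Caspase-Glo 3/7 reagent at room temperature.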

A short description of assay [11]: Caspase-3/7 induction in CHO-K1 cells by small molecules, qHTS cell viability counter screen (AID 1346979). Further: nearly all actives have a fitted effect of over 35% in size. Further: potency means the concentration at half of the fitted maximal effect. The following applies: CellTiter-Fluor fluorescence, 17 h; series mostly up to 92.4 µM. The procedure, abridged: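 Cytotoxicity counter screen: CellTiter-Fluor added to compound-treated wild-type CHO-K1 cells at 16 h (37C, 5% CO2), fluorescence measured 1 h later; same wells as caspase-3/7 measurement.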

Assay [12] is described as follows: Caspase-3/7 induction in CHO-K1 cells by small molecules, qHTS assay (AID 1346980). Further: nearly all actives have a fitted effect of over 15% in size. The following applies: CHO-K1 caspase-3/7 induction, Caspase-Glo luminescence, 17 h; series mostly up to 92.4 µM. In a few lines:
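Wild-type cells were seeded at 1,500 per well and settled 5 hr at 37 C, 5% CO2, then exposed to DMSO-dissolved compounds for 17 hr. Caspase-Glo 3/7 reagent was added, and luminescence was read after 30min at room temperature.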

Assay [13] has as its target Nuclear receptor subfamily 1 group I member 2 (Homo sapiens) (UniProt O75469). As to the kind of experiment: Human pregnane X receptor (PXR) small molecule agonists, qHTS assay (AID 1346982). Further: nearly all actives have a fitted effect of over 35% in size. Further: potency means the concentration at half of the fitted maximal effect. The following applies: PXR-Luc HepG2, CYP3A4 luciferase reporter, 24 h; series mostly up to 92.4 µM. In a few lines:
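PXR-Luc HepG2 reporter cells (CYP3A4-driven luciferase) in 5% charcoal-stripped FBS medium, plated 5 h before compound addition, then treated 24 h at 37C. Luciferase read by ONE-Glo luminescence after 30 min at room temperature.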

In assay [14] the target is Progesterone receptor (Homo sapiens) (UniProt P06401). As to the kind of experiment: qHTS assay to identify small molecule agonists of the progesterone receptor (PR) signaling pathway (AID 1346784; calls by dose curve; further: nearly all actives have a fitted effect of over 30% in size). The following applies: PR-UAS-bla HEK293T, beta-lactamase FRET ratio, 16 h; series mostly up to 92.4 µM. The procedure, abridged:
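Agonist qHTS: compounds pinned onto 3,000 PR-UAS-bla HEK 293T cells per well in charcoal-stripped serum medium, 16hr at 37C, then beta-lactamase activity measured by LiveBLAzer FRET fluorescence after 2 hours at room temperature.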

Assay [15] in a line: Caspase-3/7 induction in HepG2 cells by small molecules, qHTS cell viability counter screen (AID 1346981). Further: nearly all actives have a fitted effect of over 30% in size. Further: potency means the concentration at half of the fitted maximal effect. The conditions noted are these: CellTiter-Fluor fluorescence, 17 h; series mostly up to 92.4 µM. The procedure, abridged:
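Wild-type HepG2 cells, 2,000/well, settled 5 hr at 37 C, 5% CO2 before compound addition. Viability read by CellTiter-Fluor fluorescence, reagent added after 16 hr compound exposure, then 1 hr at 37C, in the same wells as the caspase read.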

In assay [16] the target is Thyrotropin-releasing hormone receptor (Homo sapiens) (UniProt P34981). Put plainly: qHTS assay to identify small molecule antagonists of the thyrotropin-releasing hormone receptor (TRHR) signaling pathway (AID 1346877; active means well fitted inhibition curve with a large enough effect in the repeat runs, not every such curve was filed as active). The conditions noted are these: TRHR-HEK293, TRH-induced calcium fluorescence, antagonist mode; series mostly up to 51.3 µM. In a few lines: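 TRHR-expressing HEK293 cells loaded with calcium dye for 2 h at 37 C; compounds pre-incubated 5 min at room temperature before TRH challenge at 1 nM final. Intracellular calcium fluorescence read kinetically for 3 min; 15 concentrations in triplicate.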

For assay [17] the target is unchanged. As to the kind of experiment: qHTS assay to identify small molecule agonists of the thyrotropin-releasing hormone receptor (TRHR) signaling pathway (AID 1346891; calls by dose curve). The conditions noted are these: TRHR-HEK293 calcium fluorescence, agonist mode; series mostly up to 57.6 µM. The procedure, abridged:
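Agonist-mode intracellular calcium readout: kinetic fluorescence over 3 min at 1 s intervals after compound addition to TRHR-HEK293 cells (18 h seeded, 2 h dye-loaded at 37 C). Fifteen concentrations, triplicates.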

Assay [18] deals with Nuclear receptor subfamily 1 group I member 2 (Rattus norvegicus) (UniProt Q9R1A7). As to the kind of experiment: Rat pregnane X receptor (rPXR) activation by small molecules, qHTS assay (AID 1346983). Further: nearly all actives have a fitted effect of over 20% in size. The conditions noted are these: rPXR luciferase reporter cells, One-Glo luminescence, 24 h; hits give high values. The procedure, abridged:
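Cell-based rPXR luciferase reporter assay, 2,000 cells per well, rested 5hr at 37 C before compound addition in DMSO, then 24 hr at 37 C. One-Glo reagent was added and luminescence read after 30 min at room temperature.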

Assay [19] concerns the target Nuclear receptor subfamily 1 group I member 2 (Homo sapiens) (UniProt O75469). Put plainly: Human pregnane X receptor (PXR) activation by small molecules, qHTS assay (AID 1346985). Further: nearly all actives have a fitted effect of over 40% in size. The conditions noted are these: DPX-2 HepG2 CYP3A4-luciferase, 24 h; series mostly up to 38.3 µM. In a few lines: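 DPX-2 cells (HepG2 co-transfected with a PXR response element and a CYP3A4-promoter luciferase construct) were seeded at 2,000 per well, rested 5 hr at 37C, then exposed to DMSO-dissolved compounds for 24 hr. Activation was read as luciferase luminescence.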
On the % scale 0 is the no-effect control and ±100 the full control effect.

Sequence of Thyrotropin-releasing hormone receptor (Homo sapiens) (P34981 whole entry, looked up): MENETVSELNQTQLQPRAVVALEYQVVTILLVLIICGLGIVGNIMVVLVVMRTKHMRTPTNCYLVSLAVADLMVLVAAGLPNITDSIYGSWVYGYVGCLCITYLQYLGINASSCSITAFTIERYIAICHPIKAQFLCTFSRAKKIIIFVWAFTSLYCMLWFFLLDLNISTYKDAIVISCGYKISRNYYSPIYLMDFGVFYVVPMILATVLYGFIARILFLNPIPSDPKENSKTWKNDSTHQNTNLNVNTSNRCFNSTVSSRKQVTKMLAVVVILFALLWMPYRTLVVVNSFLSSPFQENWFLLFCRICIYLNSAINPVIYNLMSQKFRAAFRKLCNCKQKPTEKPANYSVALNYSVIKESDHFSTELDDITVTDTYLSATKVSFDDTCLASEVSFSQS
Sequence of Nuclear receptor subfamily 1 group I member 2 (Homo sapiens) (O75469 whole entry, looked up): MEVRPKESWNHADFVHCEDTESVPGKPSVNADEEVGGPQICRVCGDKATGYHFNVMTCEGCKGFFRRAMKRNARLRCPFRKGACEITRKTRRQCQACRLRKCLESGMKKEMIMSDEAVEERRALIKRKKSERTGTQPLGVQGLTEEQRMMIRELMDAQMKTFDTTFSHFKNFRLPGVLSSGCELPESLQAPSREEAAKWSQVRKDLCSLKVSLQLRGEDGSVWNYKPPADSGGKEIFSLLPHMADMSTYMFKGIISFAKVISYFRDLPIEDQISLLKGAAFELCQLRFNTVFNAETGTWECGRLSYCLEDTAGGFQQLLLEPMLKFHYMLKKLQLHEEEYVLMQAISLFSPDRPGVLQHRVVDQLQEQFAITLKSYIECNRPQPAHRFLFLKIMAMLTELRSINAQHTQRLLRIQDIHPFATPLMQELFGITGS
Sequence of Thyrotropin receptor (Homo sapiens) (P16473 whole entry, looked up): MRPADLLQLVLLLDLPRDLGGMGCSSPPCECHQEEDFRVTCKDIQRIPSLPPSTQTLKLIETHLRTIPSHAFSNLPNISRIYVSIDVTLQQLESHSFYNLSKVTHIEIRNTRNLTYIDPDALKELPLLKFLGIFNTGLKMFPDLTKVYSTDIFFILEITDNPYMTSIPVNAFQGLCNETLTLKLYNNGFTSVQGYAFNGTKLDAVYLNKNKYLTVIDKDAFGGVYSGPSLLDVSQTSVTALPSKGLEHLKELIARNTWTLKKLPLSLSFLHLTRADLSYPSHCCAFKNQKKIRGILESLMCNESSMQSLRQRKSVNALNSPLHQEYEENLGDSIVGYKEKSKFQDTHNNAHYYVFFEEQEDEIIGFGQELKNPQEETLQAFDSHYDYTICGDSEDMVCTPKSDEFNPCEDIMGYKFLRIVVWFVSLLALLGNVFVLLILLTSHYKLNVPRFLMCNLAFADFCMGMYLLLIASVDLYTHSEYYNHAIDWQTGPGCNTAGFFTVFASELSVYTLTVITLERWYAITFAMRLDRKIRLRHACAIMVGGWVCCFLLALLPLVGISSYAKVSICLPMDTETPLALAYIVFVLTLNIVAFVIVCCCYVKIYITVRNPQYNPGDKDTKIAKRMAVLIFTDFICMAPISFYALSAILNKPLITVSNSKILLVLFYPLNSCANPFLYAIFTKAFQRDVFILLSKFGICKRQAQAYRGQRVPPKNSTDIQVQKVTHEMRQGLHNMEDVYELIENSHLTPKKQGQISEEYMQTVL
Sequence of Progesterone receptor (Homo sapiens) (P06401 whole entry, looked up): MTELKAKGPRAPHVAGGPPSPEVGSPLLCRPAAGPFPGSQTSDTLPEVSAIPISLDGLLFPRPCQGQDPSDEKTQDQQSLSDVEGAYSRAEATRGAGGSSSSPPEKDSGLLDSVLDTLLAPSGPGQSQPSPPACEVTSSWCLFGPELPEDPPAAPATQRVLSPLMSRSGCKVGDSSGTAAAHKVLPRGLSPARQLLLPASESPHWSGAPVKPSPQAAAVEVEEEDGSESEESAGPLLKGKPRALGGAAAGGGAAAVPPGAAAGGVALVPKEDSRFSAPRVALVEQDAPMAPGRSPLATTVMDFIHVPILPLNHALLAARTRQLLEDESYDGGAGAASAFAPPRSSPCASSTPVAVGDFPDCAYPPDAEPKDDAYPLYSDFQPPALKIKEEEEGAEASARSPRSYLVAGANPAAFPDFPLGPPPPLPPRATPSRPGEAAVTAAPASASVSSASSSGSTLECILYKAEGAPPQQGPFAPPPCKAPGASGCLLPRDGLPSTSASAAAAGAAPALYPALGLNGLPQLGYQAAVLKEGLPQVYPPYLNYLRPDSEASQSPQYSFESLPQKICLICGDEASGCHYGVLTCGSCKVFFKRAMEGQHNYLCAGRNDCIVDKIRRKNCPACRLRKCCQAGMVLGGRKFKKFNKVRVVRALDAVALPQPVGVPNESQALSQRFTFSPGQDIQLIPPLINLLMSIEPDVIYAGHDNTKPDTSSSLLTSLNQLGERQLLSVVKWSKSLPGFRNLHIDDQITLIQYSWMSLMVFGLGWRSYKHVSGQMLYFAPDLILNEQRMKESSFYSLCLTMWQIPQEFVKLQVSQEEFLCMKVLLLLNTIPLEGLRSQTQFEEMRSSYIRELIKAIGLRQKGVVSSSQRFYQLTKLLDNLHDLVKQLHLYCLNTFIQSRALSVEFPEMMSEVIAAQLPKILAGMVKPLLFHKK
Sequence of Nuclear receptor subfamily 1 group I member 2 (Rattus norvegicus) (Q9R1A7 whole entry, looked up): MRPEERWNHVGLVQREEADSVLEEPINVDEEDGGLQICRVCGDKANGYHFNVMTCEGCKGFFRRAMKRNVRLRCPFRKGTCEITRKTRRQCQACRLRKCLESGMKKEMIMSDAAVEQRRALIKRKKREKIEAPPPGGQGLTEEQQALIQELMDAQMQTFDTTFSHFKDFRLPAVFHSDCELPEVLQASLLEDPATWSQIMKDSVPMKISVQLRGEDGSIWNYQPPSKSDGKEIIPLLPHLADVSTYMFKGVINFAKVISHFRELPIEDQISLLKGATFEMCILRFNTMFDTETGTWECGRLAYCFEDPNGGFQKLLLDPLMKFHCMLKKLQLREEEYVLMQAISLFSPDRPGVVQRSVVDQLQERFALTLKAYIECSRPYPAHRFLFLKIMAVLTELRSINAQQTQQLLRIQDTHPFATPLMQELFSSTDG

Regarding `CN(C)C(=O)Nc1ccc(Cl)cc1`, the result in assay [1] and in [8] was inactive. Further, the Potency entry in [2], in assay [3], in [4], in assay [5], in assay [6] and in [7] was “inactive” in each case. Moreover, the Potency entry in assay [9], in assay [10], in assay [11], in assay [12] and in [13] was “inactive” throughout.

In the case of `Cc1ccc(N)c(N)c1`, the Potency entry in assay [2], in [14], in assay [5], in assay [6], in [7] and in assay [9] was “inactive” throughout. Moreover, the Potency result in [10], in assay [12] and in assay [15] was “inactive” in each case. Moreover, the outcome in assay [8] was inactive. In [13], the Potency is 8.66 µM (active) and 19.3 µM (active).

Turning to `Nc1c(Cl)cc([N+](=O)[O-])cc1Cl`, the Potency in assay [3] is 30.6 µM (active); in assay [13], 27.5 µM (active). The Potency result in assay [4], in [6], in assay [7], in [16], in assay [17] and in assay [9] was “inactive” each time. The Potency result in [10], in assay [11], in assay [12] and in assay [15] was “inactive” throughout. Besides, the compound was called inactive in assay [8].

As for `O=[N+]([O-])c1c(Cl)c(Cl)c(Cl)c(Cl)c1Cl`, the Potency result in [2], in assay [3], in [4], in [5], in assay [6] and in assay [7] was “inactive” each time. Also, the Potency result in assay [16], in assay [17], in assay [9], in assay [11], in assay [12] and in assay [13] was “inactive” in each case.

With `CCCCOCCOP(=O)(OCCOCCCC)OCCOCCCC`, the compound was classed as inactive in assay [1] and in [8]. Further, the Potency result in assay [2], in assay [4], in assay [5], in assay [6], in [7] and in assay [9] was “inactive” each time. In addition, the Potency result in [10], in assay [12] and in assay [15] was “inactive” each time. In addition, the Potency in assay [13] is 10.9 µM (active) and 19.3 µM (active).

For the compound `O=C(Nc1ccc(Br)cc1)c1cc(Br)cc(Br)c1O`, the call in assay [1] and in [19] was inactive. The Potency was 21.6 µM (active) and 9.69 µM (active) in assay [2]; 12.1 µM (active) and 21.7 µM (active) in assay [4]; 30.8 µM (active) and 21.9 µM (active) and 19 µM (active) in assay [6]; 24.5 µM (active) and 43.6 µM (active) and 23.9 µM (active) in [7]; 6.31 µM (active) and 8.63 µM (active) and 10.6 µM (active) in assay [9]; 17.2 µM (active) and 15.4 µM (active) in assay [11]. Further, the Potency in [13] is 13.6 µM (active) and 13.7 µM (active) and 21.1 µM (active). The Potency entry in assay [5], in assay [16], in assay [17], in [10] and in assay [12] was “inactive” throughout. Also, in [18], the max activation is -12.3%.

Take `C=C(C)[C@H]1Cc2c(ccc3c2O[C@@H]2COc4cc(OC)c(OC)cc4[C@@H]2C3=O)O1`: the compound was called inactive in assay [1] and in assay [8]. In addition, the Potency in assay [2] was 2.77 µM (active) and 96.9 nM (active) and 188 nM (active); in assay [3], 19.6 µM (active) and 9.69 µM (active) and 11.9 µM (active); in assay [9], 112 nM (active) and 2.17 µM (active) and 298 nM (active); in assay [11], 175 nM (active) and 770 nM (active) and 7.5 µM (active); in assay [15] it was 39.1 µM (active) and 30.6 µM (active) and 5.31 µM (active). Further, the Potency entry in assay [7], in assay [16], in assay [17], in assay [10], in assay [12] and in [13] was “inactive” each time.
